# Compounds without any hit were thinned out: in the full panel of roughly 79,000, 15% have a hit. Values without a mark were called inactive. Calls of active or inactive are those of the source. Cut-off read from the data, not from the text of the source: active = growth inhibition above about 70%; inactive = the rest.
# Legend:
# [1] = NCI Yeast Anticancer Drug Screen. Data for the rad50 strain (AID 155);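 note: 0% = growth of vehicle-only cultures of the same strain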; settings: S. cerevisiae rad50 strain growth inhibition; at 50.0 µM; stronger effect = higher value
# Procedure, shortened: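 DNA repair mutant yeast, compound exposure, growth read-out; inhibition is taken relative to vehicle.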
# [2] = NCI Yeast Anticancer Drug Screen. Data for the mec2-1 strain (AID 157); settings: S. cerevisiae mec2-1 strain, at 50.0 µM, stronger effect = higher value
# Procedure, shortened: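 Cells of the genetically defined mec2-1 yeast strain are incubated with test compound. Inhibition of growth is calculated against vehicle-treated controls.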
# [3] = NCI Yeast Anticancer Drug Screen. Data for the sgs1 mgt1 strain (AID 161);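 note: 0% = growth of cultures given vehicle only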; settings: S. cerevisiae sgs1 mgt1 strain, at 50.0 µM, stronger effect = higher value
# Procedure, shortened: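 Mutant yeast exposed to compound; growth scored against vehicle-only wells.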
# [4] = NCI Yeast Anticancer Drug Screen. Data for the cln2 rad14 strain (AID 165);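 note: 0% = growth equal to vehicle treated cultures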; settings: S. cerevisiae cln2 rad14 strain, at 50.0 µM, stronger effect = higher value
# Procedure, shortened: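 The screen exposed genetically defined yeast (cln2 rad14) to test compounds and scored growth inhibition relative to vehicle-treated controls.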
# [5] = NCI Yeast Anticancer Drug Screen. Data for the bub3 strain (AID 167); settings: S. cerevisiae bub3 mutant strain, at 50.0 µM, stronger effect = higher value
# Procedure, shortened: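 In this screen, a yeast mutant lacking normal mitotic checkpoint function is challenged with compound. Relative growth versus vehicle gives the inhibition value.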
# [6] = NCI Yeast Anticancer Drug Screen. Data for the mlh1 rad18 strain (AID 175); settings: S. cerevisiae mlh1 rad18 strain growth inhibition; at 50.0 µM; stronger effect = higher value
# Procedure, shortened: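 Compound-treated yeast growth, normalised to vehicle controls. Strain bears defined DNA repair mutations.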
Structure (SMILES),growth inhibition [1],growth inhibition [2],growth inhibition [3],growth inhibition [4],growth inhibition [5],growth inhibition [6]
CCC1(CCC(C)C)C(=O)NC(=NCCCC(N)C(=O)O)NC1=O (configuration not stated),11.1%,-0.35%,7.6%,30.3%,3.25%,13.1%
OCCN1CCN(c2cccc(Cl)c2)CC1,-7.5%,-12.7%,-34.6%,-11.1%,-8.05%,-4.8%
C[N+]1([O-])C2CCC1CC(O)C2 (configuration not stated),4.1%,7.55%,1.45%,16.2%,-2.5%,17.4%
O=C(Oc1cc(Cl)c(S(=O)(=O)F)cc1Cl)c1ccc([N+](=O)[O-])cc1,78.2% (active),86% (active),90.2% (active),64.8%,73.5% (active),89.9% (active)
CC(=N/O)/C(C)=N\O,21%,14.8%,5.7%,13.4%,-0.4%,40.3%
COC(=O)C1C(=O)NC2(C)CC1c1ccccc1O2 (configuration not stated),-28%,-11.7%,-30.8%,8%,-12.5%,-1.45%
Clc1ccc(N=P(c2ccccc2)(c2ccccc2)c2ccccc2)cc1.[Cl][Cd][Cl],95% (active),71% (active),81.8% (active),75.9% (active),64.2%,69%
O=C1Cc2ccccc2C(=O)N1CCN1CCOCC1,4.05%,-14.2%,-3.95%,1.55%,-1.5%,1.55%
CC[As](=O)(O)CCCc1ccccc1,5.55%,32.9%,14.9%,3.1%,-0.15%,-2.05%
CCCCCCCC(=O)O.[Sn],-2.25%,-7.35%,-9.6%,-45.9%,12.1%,-19%
Cc1cc(F)ccc1[As](=O)(O)O,-0.55%,-1.95%,-3.25%,-17.9%,5%,3.25%
Oc1ccccc1I,11.9%,4.85%,-57%,-8.7%,-42.9%,-14.2%
N/C(=N\NC(=O)c1ccc([N+](=O)[O-])cc1)N[N+](=O)[O-],-11.1%,-12.2%,-3.65%,28.8%,11.2%,1.75%
CCN(CC)C(=S)Cl,-35.4%,-29.4%,-0.5%,-2.15%,19.1%,-24.5%
Cn1cc([N+](=O)[O-])c([N+](=O)[O-])c1,-3.8%,2.5%,-11.6%,-74.8%,-6.3%,0.85%
[N-]=[N+]=[N-],6.75%,5.75%,15%,-3.05%,18%,-13.7%
CC(=O)Nc1cc([As]=O)ccc1O (configuration not stated),29.2%,25.2%,31.8%,10.6%,50.8%,32.6%
CN(C)c1ccc(C(c2c(O)c3ccc(O)cc3oc2=O)c2c(O)c3ccc(O)cc3oc2=O)cc1,8.4%,7.75%,22.2%,32.7%,3.9%,11.4%
Cc1cc(O)c2c(c1)OC(C)(C)C1=C2CC(C)CC1 (configuration not stated),-6.4%,10.8%,-1.05%,-52.8%,-16.1%,-21.9%
COc1ccc2[nH]cc(/C=C\[N+](=O)[O-])c2c1,6%,-10.1%,32.4%,2.2%,7.65%,13.8%
COc1cc(C2c3[nH]c4ccccc4c3C[C@H]3COC(=O)N23)cc(OC)c1OC (some centres not stated),62.6%,15.3%,57.5%,24.4%,54%,-10.2%

Structure (SMILES),growth inhibition [1],growth inhibition [2],growth inhibition [3],growth inhibition [4],growth inhibition [5],growth inhibition [6]
Cn1cnnc1N,5.4%,5.7%,6.3%,4.4%,13.2%,4.35%
COc1ccc2c(c1OC)C(=O)O[C@@H]2[C@H]1c2cc3c(cc2CCN1C)OCO3,-8.75%,-4.8%,0.95%,6.75%,4.8%,-43.5%
CC1CN1C1=C(Br)C(=O)C(N2CC2C)=C(Br)C1=O (configuration not stated),73.7% (active),23.1%,84% (active),-3.05%,62%,79.8% (active)
CC(=O)CC(C)=O,-7.2%,3.8%,-3%,-11.3%,1.7%,1.8%
COC(=O)CCc1ccc(NP(=O)(Oc2ccccc2)N(CCCl)CCCl)cc1 (configuration not stated),13.3%,20.2%,23.4%,35.8%,12.2%,-8.55%
COP(=O)(Oc1ccccc1)Oc1ccccc1,17.6%,-17.5%,23.9%,13.1%,25.9%,18.5%
CCOC(=O)C[Se]CC(=O)OCC,-8.65%,11.2%,11.2%,-14.2%,43.8%,28.3%
C[N+](C)(C)CC1CCCC/C1=N\O (configuration not stated),23.2%,0.3%,9.75%,39%,8.6%,39.3%
CCOP(=O)(OCC)C(=O)N(CC)CC,12.2%,21.9%,10.6%,7.15%,20.8%,1.45%
COc1ccc(CC(N)c2nn[nH]n2)cc1 (configuration not stated),4.1%,-1%,-1.1%,-23.1%,8.15%,-1.75%
CC1OC(OC2C(O)CC(OC3C(O)CC(OC4CCC5(C)C(CCC6C5CCC5(C)C(C7=CC(=O)OC7)C(O)CC65O)C4)OC3C)OC2C)CC(O)C1O (configuration not stated),-12.8%,10.6%,-19.1%,-13.1%,-5.45%,27.6%
NC(=O)c1cc([N+](=O)[O-])cc([N+](=O)[O-])c1N(CCCl)CCCl,-3%,-10.9%,-15.4%,-3.8%,-8.95%,-14.6%
Cc1ccc(-c2cc(C)n(C)[n+]2C)cc1,8.05%,7.05%,8.7%,-20.9%,9.6%,-3.05%
CC(C)C1C=Cc2ccccc21 (configuration not stated),13.8%,1.85%,4.45%,-13.1%,-3.55%,28.8%
COc1cc2c(c3oc4cccc(O)c4c(=O)c13)[C@@H]1C=CO[C@@H]1O2,-11.6%,-15.2%,-7.05%,26.1%,-8.7%,-8.9%
NC(=O)C1(Br)CCCCC1,-11.8%,-18.9%,-10.5%,-7.25%,8.45%,-3.55%
[C-]#[O+].[Cl][Ru]([Cl])([Cl])([Cl])[Cl],-7.05%,-8.95%,35%,-6.75%,11.3%,1.9%
O=Cc1ccccc1O.O=Cc1ccccc1O.O=Cc1ccccc1O.[La],-1.05%,-6.95%,4.7%,-10.1%,4.8%,16.9%
O=N[O-].O=N[O-].[NH2-].[NH2-].[NH2-].[NH2-].[Ni],0.55%,7%,19.6%,-48.7%,-14.8%,13.3%
COP(=O)(Cc1ccc(/C=C/C#N)o1)OC,-12.2%,-3.1%,-38.8%,-22.1%,18.2%,-10.2%
CC1C(C)(C)P(=O)(Oc2cccc3cccnc23)C1(C)C (configuration not stated),83.3% (active),64.7%,84.5% (active),64.6%,99% (active),57.2%

# Reference: PubChem BioAssay (NCI)
